# From PubChem BioAssay (NCATS)
# Results filed as inconclusive are left out. Where a call stands in place of a potency, no number is given. The source made the active and inactive calls. Unless noted, calls follow the shape of the dose curve; as a rule, active = well fitted curve in the direction sought with a large enough effect; inconclusive = small, poorly fitted or top-dose-only effect, or another doubt; inactive = no such curve, though single readings can be large; an effect the other way counts as inactive or inconclusive.
# What was measured:
# [1] = qHTS for differential inhibitors of proliferation of Plasmodium falciparum line HB3 (AID 1886); settings: Potency: Plasmodium falciparum HB3 proliferation inhibition; series mostly up to 28.7 µM;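 also: parasites grown with compound for 72 h before SYBR Green readout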
# [2] = target: Ferritin light chain (Equus caballus) (UniProt P02791); test: qHTS Validation Assay for Identification of Novel General Anesthetics (AID 2323); settings: horse apoferritin, anesthetic-site fluorescent probe displacement; series mostly up to 76.9 µM
# In short: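 Apoferritin from horse spleen (10 uM) was mixed with 1-aminoanthracene at 50% saturation in PBS, then compounds were added. After 10 min at room temperature, fluorescence was read (ex 380 nm, em 535 nm) and normalized to free-probe and complex controls.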
# [3] = target: ATP-dependent DNA helicase Q1 (Homo sapiens) (UniProt P46063); test: qHTS Validation Assay for Inhibitors of RecQ-Like Dna Helicase 1 (RECQ1) (AID 2353); settings: recombinant RECQ1 helicase DNA unwinding assay; series mostly up to 25.6 µM
# In short: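 50 nM RECQ1T1 preincubated 15 min with compound in Tris pH 8.0 buffer with MgCl2, DTT, Tween-20 and 2.5 ug/ml poly(dI-dC); started with 200 nM TAMRA/BHQ-2 forked duplex and 2 mM ATP. Unwinding read as fluorescence (525/598 nm), two reads 2 h apart.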
# [4] = Cytometric Cell-Based qHTS for Inhibitors of the mTORC1 Signaling Pathway in MEF (Tsc2-/-, p53-/-) Cells (AID 2660); settings: mTORC1 pathway cytometry; series mostly up to 38.3 µM;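 also: percent of cells above a phospho-rpS6 to PI ratio cutoff in each well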
# In short: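 Readout: Alexa-488 phospho-rpS6 (Ser235/236) intensity divided by PI intensity, thresholded against 7.5 nM rapamycin wells and reported as % positive cells. PI cell count served as the viability measure. Compound exposure was 24 hrs at 37 degree Celsius.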
# [5] = High Content Imaging Cell-Based qHTS for Inhibitors of the mTORC1 Signaling Pathway in MEF (Tsc2-/-, p53-/-) Cells (AID 2666); settings: at 38.3 µM (top of the series);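 also: percent of cells scored positive for phospho-rpS6 Ser235/236 immunostaining by imaging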
# In short: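 Phospho-rpS6 (Ser235/236) immunofluorescence, normalized and scored as % positive cells using rapamycin and DMSO controls, was read in empty-vector Tsc2-/-, p53-/- MEFs after 24 h compound exposure at 37 C; propidium iodide counted cells.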
# [6] = High Content Imaging Cell-Based qHTS for Inhibitors of the mTORC1 Signaling Pathway in MEF Cells (AID 2667); settings: series mostly up to 38.3 µM;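 also: Tsc2-/- p53-/- MEFs stably re-expressing wild-type Tsc2 exposed 24 h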
# In short: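 WT MEFs (Tsc2-/-, p53-/- re-expressing Tsc2), in DMEM + 10% FBS, were treated with compound for 24 h at 37 C. Cells were then fixed and stained for phospho-rpS6 Ser235/236 with propidium iodide as cell count. Values are % positive cells, with thresholds set against rapamycin-treated cells.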
# [7] = Cytometry Cell-Based qHTS for Inhibitors of the mTORC1 Signaling Pathway in MEF cells (AID 2668); settings: mTORC1 pathway readout; series mostly up to 38.3 µM;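 also: Tsc2-/- p53-/- mouse embryonic fibroblasts stably re-expressing wild-type Tsc2; percent cells positive for phospho-rpS6 Ser235/236 relative to propidium iodide stain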
# In short: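 Pathway inhibition in WT Tsc2-rescued Tsc2-/-, p53-/- MEFs is measured as the Alexa-488 phospho-rpS6 to propidium iodide intensity ratio after 24 hrs of compound at 37 degree Celsius. PI-stained cell number gives viability.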
# [8] = qHTS Assay for Identification of Small Molecule Inducers of Hypoxia Response (AID 2120; active = well fitted curve in the direction sought with a large enough effect in the signal ratio, with a control signal flat, not every such curve was filed as active; the % refers to the signal ratio); settings: hypoxia response reporter cells, beta-lactamase ratio readout; series mostly up to 104 µM
# In short: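 HRE-bla ME-180 cells in Opti-MEM with 0.5% dialyzed FBS, pre-plated 4-5 h, then compound titration for 17 h at 37 degrees Celsius. CCF4 loaded 2.5 h at room temperature; 460/530 nm ratio gave %Activity and AC50 for induction.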
# Chain of Ferritin light chain (Equus caballus) (P02791 2-175 limits assumed): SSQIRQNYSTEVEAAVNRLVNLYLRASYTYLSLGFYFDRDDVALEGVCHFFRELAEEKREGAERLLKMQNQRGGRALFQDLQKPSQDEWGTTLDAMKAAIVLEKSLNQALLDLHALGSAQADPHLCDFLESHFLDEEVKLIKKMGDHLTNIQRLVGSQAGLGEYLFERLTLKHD
# Chain of ATP-dependent DNA helicase Q1 (Homo sapiens) (P46063 whole entry, looked up): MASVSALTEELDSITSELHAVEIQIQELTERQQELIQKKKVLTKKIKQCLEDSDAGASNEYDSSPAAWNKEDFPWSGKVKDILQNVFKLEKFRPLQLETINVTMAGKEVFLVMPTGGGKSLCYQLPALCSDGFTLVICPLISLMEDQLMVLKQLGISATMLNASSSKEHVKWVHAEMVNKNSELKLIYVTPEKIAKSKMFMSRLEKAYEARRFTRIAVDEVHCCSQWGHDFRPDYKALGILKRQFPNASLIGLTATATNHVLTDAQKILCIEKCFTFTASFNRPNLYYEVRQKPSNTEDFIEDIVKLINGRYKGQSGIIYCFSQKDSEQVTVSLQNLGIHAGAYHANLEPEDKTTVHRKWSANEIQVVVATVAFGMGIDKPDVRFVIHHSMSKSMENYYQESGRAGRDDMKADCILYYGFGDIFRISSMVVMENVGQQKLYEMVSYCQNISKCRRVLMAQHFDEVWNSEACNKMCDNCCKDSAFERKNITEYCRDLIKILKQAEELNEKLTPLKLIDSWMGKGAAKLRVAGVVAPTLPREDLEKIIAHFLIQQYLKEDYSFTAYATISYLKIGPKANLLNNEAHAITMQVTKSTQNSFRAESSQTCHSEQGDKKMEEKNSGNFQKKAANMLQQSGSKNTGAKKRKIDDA
structure (smiles),measurement,setting,value
C[C@]12CC[C@@H]3c4ccc(O)cc4CC[C@H]3[C@@H]1CC[C@@H]2O,Potency,[1],inactive
same,outcome,[2],inactive
same,outcome,[3],inactive
same,outcome,[4],inactive
same,outcome,[5],inactive
same,Potency,[6],inactive
same,Potency,[7],inactive
CC[C@H](C)C(=O)O[C@H]1CCC=C2C=C[C@H](C)[C@H](CC[C@@H]3C[C@@H](O)CC(=O)O3)[C@H]21,outcome,[4],inactive
same,outcome,[5],inactive
CC(=O)Oc1ccc(C(c2ccc(OC(C)=O)cc2)c2ccccn2)cc1,outcome,[8],inactive
C=CCc1ccc(O)c(OC)c1,outcome,[8],inactive
CC(=O)O[C@]1(C(C)=O)CC[C@H]2[C@@H]3C[C@H](C)C4=CC(=O)CC[C@]4(C)[C@H]3CC[C@@]21C,outcome,[8],inactive
